Reference: PubChem BioAssay (NCATS)
“And” between values parts separate entries of the source, which are not always exact repeats. Equal values may be shown once. Records with an inconclusive call do not appear. The source made the active and inactive calls. Unless noted, the call rests on the fitted dose curve; in most records, active means well fitted curve in the direction sought with a large enough effect; inconclusive means small, poorly fitted or top-dose-only effect, or another doubt; inactive means no such curve, though single readings can be large; an effect the other way counts as inactive or inconclusive.

What was measured:
[1] = Cell Viability - BJ (AID 421; calls by dose curve;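 further: potency means the concentration at half of the fitted maximal effect; cells exposed to compound for 40 hours at 37 °C before readout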); settings: BJ fibroblast viability, qHTS
How it was run: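 Cytotoxicity as drop in intracellular ATP (CellTiter-Glo, 20 min RT) after 40 hr compound exposure of BJ fibroblasts at 37 °C. Titrations scaled between DMSO and 100 uM tamoxifen, Hill-fitted for AC50.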

[2] = Cell Viability - SK-N-SH (AID 435; calls by dose curve;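 further: potency means the concentration at half of the fitted maximal effect; compound exposure lasted 40 h at 37 °C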); settings: SK-N-SH neuroblastoma cell viability qHTS
How it was run: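 CellTiter-Glo ATP luminescence, 20 min RT read; cells pre-plated 5 hr, compound 40 hr at 37 °C, 1500 cells/well, complete medium. Normalized DMSO = 0, 100 uM tamoxifen = 100% inhibition; Hill-fit AC50.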

[3] = target: Mitogen-activated protein kinase 10 (Mus musculus) (UniProt Q61831); test: JNK3 AlphaScreen Assay (AID 530; active means well fitted curve in either direction with a large enough effect, not every such curve was filed as active;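 further: kinase came from lysate of stimulated human HepG2 cells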; further: potency means the concentration at half of the fitted maximal effect;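 on activity change, negative = inhibition: signal reports phosphorylation of biotinylated GST-cJun 1-79 at Ser73 with 10 µM ATP; on the % scale 0 is the no-effect control and ±100 the full control effect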); settings: JNK3 lysate, c-Jun phosphorylation; series mostly up to 57.1 µM
How it was run: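 Activity was read by AlphaScreen after JNK3-containing HepG2 lysate (cytokine pre-activated) phosphorylated biotinylated GST-cJun with 10 uM ATP at room temperature. Phospho-Ser73 cJun antibody with Protein-A acceptor beads provided detection.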

[4] = Cell Viability - SH-SY5Y (AID 544); settings: SH-SY5Y neuroblastoma cell viability; viability change, negative = cytotoxic: at 92.2 µM (top of the series);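 further: cells exposed to compound for 40 hours; nearly all actives have a fitted effect of over 55% in size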; further: potency means the concentration at half of the fitted maximal effect
How it was run: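 Cells were plated at 1500 per well and allowed 5 hr at 37 °C. Compounds were added across a concentration range and incubated 40 hr at 37 °C. CellTiter-Glo was added for 20 min at room temperature before luminescence reading.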

[5] = Cell Viability - Renal Proximal Tubule (AID 545); settings: renal proximal tubule cells viability, primary cells of rat origin; activity change, negative = cytotoxicity: at 91.7 µM (top of the series);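 further: cells exposed to compound for 40 hours; nearly all actives have a fitted effect of over 40% in size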; further: potency means the concentration at half of the fitted maximal effect
How it was run: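 Rat kidney proximal tubule cells, freshly isolated; 1000 cells/well, 5 hr settle, compound 40 hr 37 °C. CellTiter-Glo 20 min RT, luminescence read. AC50 by standard Hill fit.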

[6] = Cellular Toxicity (caspase-3) HepG2 (AID 654); settings: HepG2 caspase-3 activation, luminescence; series mostly up to 92.2 µM;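 further: cells exposed to compound for 16 hours before reading; 0% = DMSO alone and 100% = caspase signal from 100 µM tamoxifen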
How it was run: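 Caspase 3/7 activation in HepG2 is measured as rising luminescence after a 16 hr treatment at 37 °C. Values are scaled between DMSO basal and 100 uM tamoxifen, and AC50 is fitted with the Hill equation.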

[7] = Cellular Toxicity (caspase-3) HUV-EC-C (AID 656); settings: HUV-EC-C cells, caspase-3 activation (apoptosis); series mostly up to 92.2 µM
How it was run: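 Luminescent caspase-3/7 activation (aminoluciferin substrate cleavage) in HUV-EC-C cells after 16 hr compound exposure, 37°C. Signal normalized to DMSO basal and 100 uM tamoxifen as 100%; AC50 from concentration-response fitted with the Hill equation.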

[8] = Cellular Toxicity (caspase-3) Renal Proximal Tubule (AID 667); settings: renal proximal tubule cells, primary cells freshly taken from rat, solvent-only wells 0%, staurosporine 100%; series mostly up to 91.7 µM;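 further: cells exposed to compound for 16 hours at 37 °C before detection; 0% = DMSO basal and 100% = 10 µM staurosporine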
How it was run: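 Luminescent caspase 3/7 signal from peptide-aminoluciferin cleavage measures apoptosis in freshly isolated rat kidney proximal tubule cells after 16 h compound exposure. Concentration-response data are normalized to DMSO and 10 uM staurosporine, and AC50 values come from Hill equation fits.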

[9] = target: Cytochrome P450 3A4 (Homo sapiens) (UniProt P08684); test: qHTS Assay for Inhibitors and Substrates of Cytochrome P450 3A4 (AID 884); settings: recombinant CYP3A4, Luciferin-PPXE luminescence; series mostly up to 57.1 µM; further: nearly all actives have a fitted effect of over 50% in size; further: potency means the concentration at half of the fitted maximal effect; on activity change, negative = inhibition: on the % scale 0 is the no-effect control and ±100 the full control effect
Chain of Cytochrome P450 3A4 (Homo sapiens) (P08684 whole entry, looked up): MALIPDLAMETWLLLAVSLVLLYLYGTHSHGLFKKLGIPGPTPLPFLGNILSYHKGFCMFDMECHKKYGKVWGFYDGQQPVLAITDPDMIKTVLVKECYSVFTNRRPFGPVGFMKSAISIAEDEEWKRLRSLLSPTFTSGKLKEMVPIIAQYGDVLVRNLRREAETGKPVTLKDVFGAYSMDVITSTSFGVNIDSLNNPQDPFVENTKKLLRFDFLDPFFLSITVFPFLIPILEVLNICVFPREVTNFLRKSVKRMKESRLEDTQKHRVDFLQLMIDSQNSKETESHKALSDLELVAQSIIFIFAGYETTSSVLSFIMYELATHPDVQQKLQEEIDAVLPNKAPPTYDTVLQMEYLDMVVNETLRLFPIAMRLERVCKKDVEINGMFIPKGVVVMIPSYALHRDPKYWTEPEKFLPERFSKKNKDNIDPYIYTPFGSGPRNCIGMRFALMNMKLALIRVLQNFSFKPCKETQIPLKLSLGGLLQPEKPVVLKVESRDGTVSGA
How it was run: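 Luminescent readout of luciferin produced by CYP3A4 (20 nM) dealkylation of Luciferin-PPXE, 25 uM (its KM). NADPH-driven reaction ran 60 min at RT after 10 min compound preincubation; data scaled to 57 uM ketoconazole as 100% inhibition.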

[10] = target: Peroxisome proliferator-activated receptor alpha (Homo sapiens) (UniProt Q07869); test: qHTS assay for small molecule agonists of the peroxisome proliferator-activated receptor alpha (PPARalpha) signaling pathway (AID 651778); settings: PathHunter PPARalpha complementation, chemiluminescence, 6 h; max response: stronger effect = higher value; further: % of control where 0% means no effect
Chain of Peroxisome proliferator-activated receptor alpha (Homo sapiens) (Q07869 whole entry, looked up, the tested form may be a part): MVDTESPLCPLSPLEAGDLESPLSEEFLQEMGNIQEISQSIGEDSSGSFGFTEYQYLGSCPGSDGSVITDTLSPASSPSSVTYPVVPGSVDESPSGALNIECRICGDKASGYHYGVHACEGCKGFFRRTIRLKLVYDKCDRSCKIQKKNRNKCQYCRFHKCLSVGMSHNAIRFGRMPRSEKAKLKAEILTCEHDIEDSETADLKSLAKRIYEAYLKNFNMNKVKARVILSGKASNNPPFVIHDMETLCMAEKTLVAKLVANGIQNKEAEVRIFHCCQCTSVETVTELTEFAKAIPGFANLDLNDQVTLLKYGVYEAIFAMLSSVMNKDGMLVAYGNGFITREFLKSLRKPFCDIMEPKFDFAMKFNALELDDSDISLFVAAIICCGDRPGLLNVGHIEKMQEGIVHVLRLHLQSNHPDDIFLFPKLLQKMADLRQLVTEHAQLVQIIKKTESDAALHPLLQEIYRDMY
How it was run: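 Enzyme-fragment complementation assay in which ligand-bound PPARalpha translocates and forms an active enzyme that generates chemiluminescence. Cells were plated overnight, exposed to compound for 6 hr at 37 C, and then given detection reagent for 60 min at room temperature.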

[11] = qHTS assay for cell viability of HEK293 cells (AID 743288); settings: ATP luminescence (CellTiter-Glo), 18 h; max response: stronger effect = lower value; further: nearly all actives have a fitted effect of over 50% in size; further: potency means the concentration at half of the fitted maximal effect
How it was run: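 ATP luminescence (CellTiter-Glo) reports metabolically competent cell number after parental HEK293 cells, 2,000/well, were treated with DMSO-dissolved compounds for 18 h at 37 C; reagent incubation 30 min, room temperature.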

[12] = NFAT Signaling Pathway (AID 444; active means well fitted curve in either direction with a large enough effect, not every such curve was filed as active;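 further: carbachol stimulus at about its EC50 of 1 µM final; on the % scale 0 is the no-effect control and ±100 the full control effect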); settings: Jurkat NFAT-bla M1, carbachol, beta-lactamase ratio, 5 h
How it was run: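 Jurkat cells with NFAT-driven β-lactamase reporter and co-expressed M1 receptor, stimulated with carbachol (final 1 uM, ~EC50), compound titration, 5 h at 37 °C. CCF4 loaded 1 h at RT; 460/530 nm ratio gave %activity and AC50.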

[13] = Stat Signaling Pathway (AID 446; active means well fitted curve in either direction with a large enough effect, not every such curve was filed as active;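 further: ME-180 cervical cancer cells given 40 pM IL-6 alongside compound; SIE-controlled beta-lactamase reporter measured as 460/530 nm FRET emission ratio; on the % scale 0 is the no-effect control and ±100 the full control effect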); settings: ME-180 (cervical carcinoma) SIE beta-lactamase reporter, IL-6 stimulated, 5 h
How it was run: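 FRET read-out (405 nm excitation, 460/530 nm emission) of a beta-lactamase reporter under a STAT-inducible element in ME-180 cervical carcinoma cells. Cells with compound receive 40 pM IL-6 for 5 h. Values are normalised to AC90 stimulation and AC90 JAK-inhibitor controls.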

[14] = target: Glucocorticoid receptor (Homo sapiens) (UniProt P04150); test: GR-GFP Redistribution (AID 450;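 active means compounds whose dose series gives a full or clear partial fitted curve of increased nuclear translocation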; further: potency means the concentration at half of the fitted maximal effect); settings: U2OS GR-GFP nuclear translocation, laser cytometry, 2 h; series mostly up to 20.6 µM
Chain of Glucocorticoid receptor (Homo sapiens) (P04150 whole entry, looked up): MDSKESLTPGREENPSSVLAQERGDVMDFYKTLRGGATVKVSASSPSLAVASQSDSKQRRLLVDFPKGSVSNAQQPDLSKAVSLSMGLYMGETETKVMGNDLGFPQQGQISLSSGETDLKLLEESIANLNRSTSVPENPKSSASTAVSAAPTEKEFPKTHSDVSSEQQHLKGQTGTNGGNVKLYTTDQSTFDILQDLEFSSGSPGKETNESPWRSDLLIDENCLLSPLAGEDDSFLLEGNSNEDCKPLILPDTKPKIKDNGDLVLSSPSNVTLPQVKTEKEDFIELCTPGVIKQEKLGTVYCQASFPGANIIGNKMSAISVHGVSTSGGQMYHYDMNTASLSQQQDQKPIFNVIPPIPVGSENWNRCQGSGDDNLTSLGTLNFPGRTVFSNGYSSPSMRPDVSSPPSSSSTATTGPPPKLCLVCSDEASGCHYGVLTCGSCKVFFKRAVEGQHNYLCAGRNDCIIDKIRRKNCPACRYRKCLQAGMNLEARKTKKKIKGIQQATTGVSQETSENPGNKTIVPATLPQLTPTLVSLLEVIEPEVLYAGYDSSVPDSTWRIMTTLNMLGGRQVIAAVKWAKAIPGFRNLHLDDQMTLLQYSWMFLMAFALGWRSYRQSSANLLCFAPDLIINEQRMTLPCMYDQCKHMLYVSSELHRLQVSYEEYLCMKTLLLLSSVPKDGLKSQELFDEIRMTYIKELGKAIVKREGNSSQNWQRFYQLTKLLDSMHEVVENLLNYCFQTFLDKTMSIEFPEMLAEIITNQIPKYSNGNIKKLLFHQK

[15] = Cell Viability - MRC5 (AID 434; calls by dose curve;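 further: potency means the concentration at half of the fitted maximal effect; cells exposed to compound for 40 hours at 37 °C; potency reflects cytotoxicity seen as loss of intracellular ATP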); settings: MRC5 lung fibroblast viability, qHTS
How it was run: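 ATP luminescence read-out (CellTiter-Glo, 20 min RT) after 40 hr, 37 °C compound exposure of 1500 MRC5 cells/well. Data normalized to DMSO (basal) and 100 uM tamoxifen (100% inhibition); AC50 from standard Hill equation.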

[16] = Cellular Toxicity (caspase-3) Mesangial (AID 660); settings: mesangial cells, normalized: DMSO 0%, 100 µM tamoxifen 100%; at 91.7 µM (top of the series);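 further: combined caspase 3 and 7 activity read by Caspase-Glo luminescence; cells exposed to compound for 16 h before the caspase read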
How it was run: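 Seed cells derived from normal human renal glomeruli, incubate 5 h, add compounds across concentrations and incubate 16 h at 37 °C. Caspase 3/7 activation is then quantified by luciferase light, with AC50 derived by Hill modeling.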

[17] = Cellular Toxicity (caspase-3) N2a (AID 665); settings: N2a cells, luminescence; Potency: caspase-3 activation; series mostly up to 92.2 µM;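 further: compound exposure lasted 16 h at 37 °C before readout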
How it was run: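 Caspase-3/7 activation, measured as increased luminescence from aminoluciferin release, is quantified in mouse N2a cells exposed to compounds for 16 h. Values are normalized to DMSO and 10 uM staurosporine, with AC50 derived by Hill modelling.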

[18] = target: Cytochrome P450 3A4 (Homo sapiens) (UniProt P08684); test: qHTS Assay for Activators of Cytochrome P450 3A4 (AID 885); settings: recombinant CYP3A4, Luciferin-PPXE luminescence, 60 min; series mostly up to 57.1 µM; further: nearly all actives have a fitted effect of over 65% in size
How it was run: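 Luminescent readout of luciferin formed from 25 uM Luciferin-PPXE (KM level) by 20 nM CYP3A4 in 200 mM KPO4, with 60 min NADPH-driven reaction at room temperature after 10 min compound exposure. Ketoconazole (57 uM) defined 100% inhibition.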

[19] = target: 3',5'-cyclic-AMP phosphodiesterase 4B (Homo sapiens) (UniProt Q07343); test: qHTS Assay for Inhibitors of PDE-IV (AID 607; active means well fitted activation curve with a large enough effect in the main read-out, with a control signal flat, not every such curve was filed as active; further: % of control where 0% means no effect); settings: HEK293 ACTOne CNG channel cells, membrane potential fluorescence; series mostly up to 22.9 µM
Chain of 3',5'-cyclic-AMP phosphodiesterase 4B (Homo sapiens) (Q07343 whole entry, looked up): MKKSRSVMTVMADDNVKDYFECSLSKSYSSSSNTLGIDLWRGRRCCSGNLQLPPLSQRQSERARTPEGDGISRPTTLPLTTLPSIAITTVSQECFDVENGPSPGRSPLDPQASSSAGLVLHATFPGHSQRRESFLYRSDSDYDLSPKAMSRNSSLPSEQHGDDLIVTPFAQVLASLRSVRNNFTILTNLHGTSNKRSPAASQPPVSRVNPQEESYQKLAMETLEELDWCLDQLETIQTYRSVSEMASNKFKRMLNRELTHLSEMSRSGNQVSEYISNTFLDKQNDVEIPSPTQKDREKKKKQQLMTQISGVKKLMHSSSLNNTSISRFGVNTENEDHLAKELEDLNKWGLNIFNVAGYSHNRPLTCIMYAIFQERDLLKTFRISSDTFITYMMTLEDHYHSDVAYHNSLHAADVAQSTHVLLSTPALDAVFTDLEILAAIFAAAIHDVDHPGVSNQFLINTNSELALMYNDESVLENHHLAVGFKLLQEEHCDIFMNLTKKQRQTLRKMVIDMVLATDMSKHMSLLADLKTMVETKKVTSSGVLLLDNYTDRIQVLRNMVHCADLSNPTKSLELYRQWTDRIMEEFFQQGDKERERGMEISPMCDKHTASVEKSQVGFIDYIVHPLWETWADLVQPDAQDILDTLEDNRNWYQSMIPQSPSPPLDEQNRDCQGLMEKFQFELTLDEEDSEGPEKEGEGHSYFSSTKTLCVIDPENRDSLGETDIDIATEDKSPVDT
How it was run: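 Cell-based read-out of cAMP via a modified cyclic nucleotide-gated channel and membrane potential dye (535/590 nm) in HEK293 cells expressing PDE4 endogenously. Compounds tested up to 22.9 uM final; 100 uM RO 20-1724 reference.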

[20] = at 17.2 µM (top of the series) unless noted

O=C1OC(O)C(C(Cl)Cl)=C1Cl (stereo unspecified)
inactive: Potency [3] | Potency [6] | Potency [7] | outcome [8] | Potency [9] | max response [10] -7.18% | max response [11] -27.5%
active: Potency [1] 41.2 µM | Potency [2] 30.2 µM | Potency [4] 15.8 µM | Potency [5] 31.6 µM

Cc1cc(C)c(C#N)c(SCC(=O)N2CCN(Cc3ccccc3)CC2)n1
inactive: activity change, negative = inhibition [12, 20] -24.4% | activity, negative = inhibition [13, 20] 11.8% | Potency [14] > 20.6 µM

O=C1NC2c3ccccc3C(=O)N2c2c1cnn2-c1ccccc1 (stereo unspecified)
inactive: activity change, negative = inhibition [12, 20] -1.9% | activity, negative = inhibition [13, 20] -7.17% | Potency [14] > 20.6 µM

Cc1cc(Nc2ccc(O)cc2)ccc1N
inactive: Potency [15] > 92 µM | Potency [5] | Potency [6] | Potency [7] | caspase-3 activation [16] 23.2% | Potency [17] | outcome [8] | Potency [18] | max response [10] -7.64% | max response [11] -27%
active: Potency [2] 87 µM | Potency [4] 6.31 µM | Potency [9] 15.8 µM

Cc1c(-c2cccs2)[n+](=O)c2c(n1[O-])CCCC2
inactive: activity change, negative = inhibition [12, 20] -0.25% | activity, negative = inhibition [13, 20] 6.22% | Potency [14] > 20.6 µM

CCCCC(=O)c1c(C)cc(C)[nH]c1=O
inactive: activity change, negative = inhibition [12, 20] 4.24% | activity, negative = inhibition [13, 20] 1.99% | Potency [14] > 20.6 µM

[N-]=[N+]=CC(=O)c1ccnc(C(=O)C=[N+]=[N-])c1
inactive: activity change, negative = inhibition [12, 20] -17.4% | activity, negative = inhibition [13, 20] -1.87% | Potency [14] > 20.6 µM

COc1cc2c(c(OC)c1OC)-c1ccc(OC)c(=O)cc1[C@H](NC(C)=O)CC2
inactive: activity change, negative = inhibition ([12]; at 17.2 µM (top of the series)) -4.77% | activity change, negative = inhibition ([12]; at 38 µM (top of the series)) 3.11% | activity, negative = inhibition ([13]; at 17.2 µM (top of the series)) 4.59% | activity, negative = inhibition ([13]; at 38 µM (top of the series)) -18.3% | Potency [3] | Potency [19]

c1ccc2c(c1)-c1cccc3c1c-2cc1ccccc13
inactive: Potency [1] > 92 µM | Potency [15] > 92 µM | Potency [2] > 92 µM | Potency [4] | Potency [5] | Potency [6] | Potency [7] | caspase-3 activation [16] -0.695% | Potency [17] | outcome [8] | Potency [9] | max response [10] -0.066% and -2.89% | max response [11] -13.5% and -14.9%
active: Potency [3] 2.51 µM [activator]

C=CC(=O)OCCOCCOC(=O)C=C
active: Potency [1] 35.8 µM | Potency [2] 22.7 µM | Potency [4] 6.31 µM | Potency [5] 20 µM
inactive: Potency [3] | Potency [6] | Potency [7] | caspase-3 activation [16] 0.177% | Potency [17] | outcome [8] | Potency [9] | max response [10] -4.05%

CC(=O)Nc1ccc(C(=O)CCl)cc1
inactive: Potency [3] | Potency [6] | Potency [7] | caspase-3 activation [16] -4.19% | Potency [17] | outcome [8] | Potency [9] | max response [10] -5.76% and -2.53%
active: Potency [1] 36.2 µM | Potency [2] 15.6 µM | Potency [4] 3.16 µM | Potency [5] 31.6 µM | Potency [11] 22.4 µM and 25.1 µM

CCOC(=O)C1/C(=N\O)CC(C)(O)C(C(=O)OCC)C1c1ccc(OC)c(OC)c1 (stereo unspecified)
inactive: activity change, negative = inhibition [12, 20] -0.404% | activity, negative = inhibition [13, 20] 0.164%

C=C(C)c1ccccc1
inactive: Potency [1] > 92 µM | Potency [15] > 92 µM | Potency [2] > 92 µM | Potency [4] | Potency [5] | Potency [6] | Potency [7] | caspase-3 activation [16] 0.545% | Potency [17] | outcome [8] | max response [10] -0.0788% | max response [11] 1.22%

Nc1ccc2cc3ccccc3cc2c1
inactive: Potency [1] > 92 µM | Potency [15] > 92 µM | Potency [2] > 92 µM | Potency [4] | Potency [5] | Potency [6] | Potency [7] | caspase-3 activation [16] -0.235% | Potency [17] | outcome [8] | Potency [18] | max response [10] -3.75% | max response [11] -16.2%
